According to PubChem BioAssay AID2073 (Sanford-Burnham Center for Chemical Genomics, 2009):
In all, about 290,000 compounds went through this assay and about 570 (0.2%) were called active. Not shown: some 1% with an inconclusive outcome. The sample holds actives, similar compounds and a random draw of the others, so the mix is not that of the screen. Cut-off read from the data, not from the text of the source: active = inhibition mostly above about 51% (no sharp cut-off); inconclusive = no clear call, values can overlap the other calls; inactive = mostly below about 53%.

Molecular target: Voltage-dependent N-type calcium channel subunit alpha-1B (Homo sapiens) (UniProt Q00975)
Assay: disruptors of CaV2.2 binding to Mint1 – biochemical, HTRF (AID 2073)
Conditions: HTRF protein-protein interaction, Mint1-CaV2.2, at 20 µM, stronger effect = higher value
[1] = measured here: average of repeat tests

Voltage-dependent N-type calcium channel subunit alpha-1B (Homo sapiens), sequence (Q00975 whole entry, looked up): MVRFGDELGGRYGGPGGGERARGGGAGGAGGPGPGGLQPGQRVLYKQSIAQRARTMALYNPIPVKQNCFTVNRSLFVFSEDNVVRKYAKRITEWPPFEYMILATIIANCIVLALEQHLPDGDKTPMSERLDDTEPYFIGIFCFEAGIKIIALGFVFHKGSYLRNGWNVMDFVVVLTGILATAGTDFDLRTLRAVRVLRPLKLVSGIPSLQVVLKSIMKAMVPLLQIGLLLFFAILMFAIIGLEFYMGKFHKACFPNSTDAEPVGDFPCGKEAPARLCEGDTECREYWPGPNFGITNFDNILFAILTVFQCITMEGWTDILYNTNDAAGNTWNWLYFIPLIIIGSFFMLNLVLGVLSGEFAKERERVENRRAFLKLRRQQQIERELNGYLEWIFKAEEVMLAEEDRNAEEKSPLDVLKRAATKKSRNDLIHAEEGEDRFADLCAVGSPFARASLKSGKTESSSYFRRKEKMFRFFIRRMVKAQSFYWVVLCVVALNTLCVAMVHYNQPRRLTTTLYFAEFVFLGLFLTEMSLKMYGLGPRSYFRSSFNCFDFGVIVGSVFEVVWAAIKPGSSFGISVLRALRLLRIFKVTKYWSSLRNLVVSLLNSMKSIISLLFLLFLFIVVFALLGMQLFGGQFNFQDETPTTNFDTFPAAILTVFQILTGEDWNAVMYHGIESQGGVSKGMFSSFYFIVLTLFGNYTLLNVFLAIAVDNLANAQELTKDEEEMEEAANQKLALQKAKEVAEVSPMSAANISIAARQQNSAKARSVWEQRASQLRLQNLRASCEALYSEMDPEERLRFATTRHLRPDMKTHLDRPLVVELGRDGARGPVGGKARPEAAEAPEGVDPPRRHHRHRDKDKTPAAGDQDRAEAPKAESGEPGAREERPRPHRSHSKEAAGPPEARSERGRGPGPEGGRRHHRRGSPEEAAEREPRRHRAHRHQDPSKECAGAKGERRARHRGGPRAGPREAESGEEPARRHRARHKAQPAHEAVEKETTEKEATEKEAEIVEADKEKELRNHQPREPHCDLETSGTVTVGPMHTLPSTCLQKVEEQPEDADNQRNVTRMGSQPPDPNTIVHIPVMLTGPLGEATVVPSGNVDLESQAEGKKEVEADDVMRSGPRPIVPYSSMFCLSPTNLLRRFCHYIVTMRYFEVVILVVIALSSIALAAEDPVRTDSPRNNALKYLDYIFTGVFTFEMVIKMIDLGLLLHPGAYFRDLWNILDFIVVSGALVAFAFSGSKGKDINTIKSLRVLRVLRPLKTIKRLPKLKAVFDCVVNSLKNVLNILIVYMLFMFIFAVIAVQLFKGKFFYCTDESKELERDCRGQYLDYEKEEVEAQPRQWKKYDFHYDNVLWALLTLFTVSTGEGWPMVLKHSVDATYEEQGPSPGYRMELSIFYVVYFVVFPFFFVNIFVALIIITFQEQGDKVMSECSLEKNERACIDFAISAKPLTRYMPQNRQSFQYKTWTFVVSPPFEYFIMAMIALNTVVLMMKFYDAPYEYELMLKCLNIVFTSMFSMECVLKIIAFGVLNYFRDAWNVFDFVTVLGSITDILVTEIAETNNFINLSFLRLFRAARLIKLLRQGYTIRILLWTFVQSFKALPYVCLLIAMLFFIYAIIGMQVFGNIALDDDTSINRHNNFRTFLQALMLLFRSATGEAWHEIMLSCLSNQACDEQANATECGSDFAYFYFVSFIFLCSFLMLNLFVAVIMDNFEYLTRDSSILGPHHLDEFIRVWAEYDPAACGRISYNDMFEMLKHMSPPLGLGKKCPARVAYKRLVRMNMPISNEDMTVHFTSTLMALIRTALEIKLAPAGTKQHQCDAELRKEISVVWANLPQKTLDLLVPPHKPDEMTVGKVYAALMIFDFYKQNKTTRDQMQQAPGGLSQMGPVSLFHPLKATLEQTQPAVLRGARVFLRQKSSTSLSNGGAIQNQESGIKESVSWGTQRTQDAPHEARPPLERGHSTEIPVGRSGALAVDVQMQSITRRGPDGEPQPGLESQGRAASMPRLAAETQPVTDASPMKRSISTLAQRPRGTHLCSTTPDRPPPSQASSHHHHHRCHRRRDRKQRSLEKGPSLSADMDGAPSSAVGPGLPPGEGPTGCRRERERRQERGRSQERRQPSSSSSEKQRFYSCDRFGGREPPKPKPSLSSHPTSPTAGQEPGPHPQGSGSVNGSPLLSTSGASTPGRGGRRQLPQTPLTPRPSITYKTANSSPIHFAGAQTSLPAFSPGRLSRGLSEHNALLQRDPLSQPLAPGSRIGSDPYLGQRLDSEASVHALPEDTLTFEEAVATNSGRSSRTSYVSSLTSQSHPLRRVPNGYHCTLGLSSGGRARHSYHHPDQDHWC

SMILES	inhibition	inhibition [1] [%]
O=C(NCCCN1CCOCC1)c1sc2cc(Cl)ccc2c1Cl	-10.3% (inactive)	–
O=C(CCCSc1ccccc1)Nc1nc(-c2ccco2)c(-c2ccco2)s1	71.8% (inactive)	-7.2
CCN(CC)CCN(C(=O)c1ccc2c(c1)OCCO2)c1nc2ccc(C)cc2s1	-5.5% (inactive)	–
Nc1ccc2nc(-c3cccc(-c4nc5ccc(N)cc5[nH]4)c3)[nH]c2c1	46.7% (inactive)	–
COc1ccc(/C=N/NC(=O)c2ccc(CN3C(=O)c4cccc5cccc3c45)cc2)cc1O	71.7% (inactive)	39.7
Cn1c(=O)c(C(=O)COC(=O)c2cc(-c3ccco3)nc3ccccc23)c(N)n(Cc2ccccc2)c1=O	55.8% (active)	–
COc1cc(/C=C2\SC(N)=NC2=O)ccc1OCC(=O)Nc1ccc(C)cc1	61.4% (active)	–
Cc1ccc(N2C(=O)C3C4C=CC(CNC(=S)N5CCN(c6ccccc6)CC5)(O4)C3C2=O)cc1 (stereo unspecified)	45.6% (inactive)	–
CP(=O)(COC(=O)c1ccccc1)COC(=O)c1ccccc1	-9.7% (inactive)	–
CC(C)CNC(=O)c1ccccc1Oc1ccccc1	3.1% (inactive)	–
COc1ccc(C(=O)/C=C/C(=O)N(CC(=O)NC2CCCCC2)Cc2ccccc2)c(O)c1	64.1% (active)	–
O=C(O)c1cccc(-c2ccc(/C=c3/sc4nc5ccccc5n4c3=O)o2)c1	26.7% (inactive)	–
CC(C)CC(=O)Nc1nnc(SCC(=O)NCc2ccc3c(c2)OCO3)s1	6% (inactive)	–
O=[N+]([O-])c1ccc(N/N=C/c2sc(N3CCOCC3)nc2-c2ccccc2)c(S(=O)(=O)Nc2ccccc2Cl)c1	30.5% (inactive)	–
Cc1nonc1C1CCCN1Cc1cn[nH]c1-c1ccc2c(c1)OCO2 (stereo unspecified)	6.8% (inactive)	–
Cc1ccc(CNC(=O)CN2C(=O)NC(C)(c3ccccc3Cl)C2=O)cc1 (stereo unspecified)	6.8% (inactive)	–
CCOC(=O)CNC(=O)c1cc(-c2ccc3c(c2)OCCO3)oc1C	10.9% (inactive)	–
COc1ccc(C2N(C(=O)c3ccccc3)CCN2C(=O)c2ccc(C)cc2)cc1 (stereo unspecified)	-6.5% (inactive)	–
O=Cc1cnc(N2CCOCC2)nc1	6.2% (inactive)	–
O=C(NCc1cccnc1)NC(=O)c1ccc(Cl)cc1	-3% (inactive)	–
COc1ccc(-n2c(C)c(C(=O)O)c3cc(OC)c4ccccc4c32)cc1	13.1% (inactive)	–

SMILES	inhibition	inhibition [1] [%]
CN1C(=O)CSC1=Nc1ccc(Br)cc1	-4.4% (inactive)	–
C=CCOc1ccc(/C=C2\SC(N)=NC2=O)cc1OC	10.2% (inactive)	–
O=C(Nc1nc(-c2ccco2)c(-c2ccco2)s1)C1CC(=O)N(c2ccc3c(c2)OCCO3)C1 (stereo unspecified)	66.7% (active)	–
O=c1oc2c(O)c(O)cc3c(=O)oc4c(O)c(O)cc1c4c23	9.6% (inactive)	–
O=C(O)c1cccc(NC(=O)c2ccc3c(c2)C(=O)N(c2cccc([N+](=O)[O-])c2)C3=O)c1	26.4% (inactive)	–
O=C(NC1=C(Nc2ccc(Cl)cc2)C(=O)c2ccccc2C1=O)c1ccccc1	-10.9% (inactive)	–
CN(C)C(=O)c1ccc(NC(=O)COc2ccc([N+](=O)[O-])cc2)cc1	5.1% (inactive)	–
CCCCN(C)C(=O)CSc1nc(NCc2ccc(OC)cc2)c2ccccc2n1	-1% (inactive)	–
COC(=O)C1C(=O)NC(SC)=C(C#N)C1c1ccccc1F (stereo unspecified)	8% (inactive)	–
N#C/C(=C/c1ccc(N2CCOCC2)o1)c1ccc(Br)cc1	39.6% (inactive)	–
Fc1ccc(Nc2nnc(C(F)(F)F)s2)cc1Cl	10.6% (inactive)	–
O=C(OCc1cc(=O)n2c(n1)sc1ccccc12)c1ccc(O)cc1O	60.2% (active)	–
CCn1ncc(-c2ccnc3cc(C(=O)O)nn23)c1C	67.9% (active)	–
COc1cc(CN(C(=O)c2ccco2)C2CCS(=O)(=O)C2)cc(OC)c1OC (stereo unspecified)	11.2% (inactive)	–
O=C(Nc1ccc(F)cc1)Nc1nnc(-c2ccncc2)s1	50.5% (inactive)	37.8
CN(C)[C@@H]1C(=O)C(C(N)=O)=C(O)[C@@]2(O)C(=O)C3=C(O)c4c(O)ccc(Cl)c4[C@@H](O)[C@H]3C[C@@H]12	56.1% (active)	–
Cc1ccc(Nc2nc(-c3c(C)nc4ncccn34)cs2)cc1	7.5% (inactive)	–
COc1cccc(/C=C(\CC(=O)O)c2nc3ccccc3s2)c1	-2.6% (inactive)	–
CCn1cc(CN2CCCC(C(=O)c3ccc(-c4ccccc4)c(F)c3)C2)cn1 (stereo unspecified)	6.5% (inactive)	–
O=C1c2cccc3c(N4CCCCC4)ccc(c23)C(=O)N1CCO	24.6% (inactive)	–
Cc1ccc(NS(=O)(=O)c2cc([N+](=O)[O-])ccc2N/N=C/c2sc(N3CCOCC3)nc2-c2ccccc2)c(C)c1	31.1% (inactive)	–

SMILES	inhibition	inhibition [1] [%]
COc1ccc(-n2nc(C(=O)NCC(=O)NCCCN3CC(C)CC(C)C3)c3ccccc3c2=O)cc1 (stereo unspecified)	3.3% (inactive)	–
CCOC(=O)c1sc2nc3c(SCC(=O)O)cc(C(=O)c4ccccc4O)cn3c(=O)c2c1C	53.3% (active)	–
COc1ccc(-c2nn(-c3ccccc3)cc2C(=O)N/N=C/c2ccc([N+](=O)[O-])o2)cc1	50.6% (inactive)	11.4
Cc1ccc(Nc2c(-c3ccccn3)nc3cc(C)ccn23)cc1	50.4% (active)	–
Cc1cc(Cl)cc(Cl)c1OCC(=O)NCc1ccco1	-1.4% (inactive)	–
COC(=O)c1c(NC(=O)COC(=O)c2ccc(O)cc2)sc2c1CCCCC2	5.8% (inactive)	–
COC(=O)C1=C(C)NC(C)=C(C(=O)OC)C1c1cc2cc(C)ccc2[nH]c1=O	17.4% (inactive)	–
COc1ccc(/C=C2\SC(=O)N(CCC(=O)Nc3ccc(S(=O)(=O)Nc4nccs4)cc3)C2=O)cc1	25.3% (inactive)	–
COc1cc(C(=O)N/N=C/c2sc(N3CCOCC3)nc2-c2ccccc2)cc(OC)c1OC	4.4% (inactive)	–
Cc1cc(C)c2nc(-c3ccccn3)cc(C(=O)Nc3ccc(S(=O)(=O)Nc4onc(C)c4C)cc3)c2c1	51% (active)	52.5
CN(Cc1ccccc1F)C(=O)c1ccccc1Sc1ccccc1C#N	-14.5% (inactive)	–
COc1ccc(N2CC(C(=O)N/N=C/c3c[nH]c4ccccc34)CC2=O)cc1 (stereo unspecified)	17.8% (inactive)	–
COc1ccc(-c2nn(-c3ccccc3)cc2/C=C(/C#N)C(N)=O)cc1[N+](=O)[O-]	54.4% (active)	–
Cc1ccc(/C=C2\SC(=S)N(/N=C/c3cc([N+](=O)[O-])ccc3O)C2=O)o1	73.2% (active)	–
CN(CCOc1ccc(Cl)cc1)Cc1cccc(S(=O)(=O)N(C)C)c1	-2.1% (inactive)	–
Cc1ccc(N=C2NC(=O)/C(=C/C=C/c3ccco3)S2)cc1	36.2% (inactive)	–
COc1ccc(CCNC(=O)CCN2C(=O)[C@@H]3Cc4ccccc4CN3C2=O)cc1	-3.7% (inactive)	–
Cn1c(=O)c2c(n3cnnc13)-c1ccccc1CC21CCCC1	3.5% (inactive)	–
CN(C)c1cccc(C(=O)OCC(=O)NC2CCCC2)c1	2.1% (inactive)	–
